# Only some compounds are listed: those with a hit (about 3.1% of all), similar ones and a draw of the others.
# Tau fibril FP: inhibitors of human tau fibril formation. P10636. K18 P301L tau heparin fibrillization, Alexa594 FP, 6 h. Potency, µM (doses to about 57.7 µM), inactives show at the top dose activity, negative = inhibition, usual class: inhibitors. 0.39% of 280,000 active; note: nearly all actives have a fitted effect of over 55% in size
# Target sequence (P10636 561-689 P618L limits assumed): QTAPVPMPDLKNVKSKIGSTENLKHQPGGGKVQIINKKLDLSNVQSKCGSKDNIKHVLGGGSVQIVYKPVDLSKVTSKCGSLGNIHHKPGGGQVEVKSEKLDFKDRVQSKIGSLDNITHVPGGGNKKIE
#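 Read-out: fluorescence polarization of Alexa 594-labeled tau (0.24 uM), 555 nm excitation, 632 nm emission. Mixtures held 15 uM unlabeled K18 P301L, compound and 20 uM heparin, pH 7 acetate buffer, incubated 6 hr at 37 C.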
# TR SRC2 fluor cs: alters Texas Red total fluorescence, flagging assay interference; TRb/SRC2 Texas Red total fluorescence interference; Potency, µM (doses to about 106 µM), for inactives: at the top dose fluorescence change, negative = quenching; 0.29% of 280,000 active; active = well fitted curve in either direction with a large enough effect; inconclusive = small, poorly fitted or top-dose-only effect
#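 Human TRb ligand-binding domain at 0.6 uM with 20 nM Texas Red SRC2 peptide in Tris buffer containing 1 uM T3 and 5% DMSO, incubated with compound 5 h at ambient temperature. Total fluorescence (555/632 nm) calculated as parallel + 2 × perpendicular.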
# Tau ThT inhib: blocks human tau fibril formation measured by thioflavin T | Potency, µM (top dose mostly 57.4 µM), without a hit: at the top dose activity, negative = inhibition, actives largely listed as inhibitors | recombinant tau K18 P301L, heparin-induced fibrillization, ThT fluorescence | P10636 | AID 1460 | 2.1% of 270,000 active; note: nearly all actives have a fitted effect of over 55% in size
#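 Heparin-induced fibrillization of the P301L-mutant K18 repeat-domain fragment of human tau was followed by ThT binding in quantitative high-throughput format.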
# TRb-SRC2 inh: TRbeta-SRC2 interaction inhibition; P10828; TRbeta-SRC2 peptide binding, fluorescence polarization; receptor liganded with 1 µM T3; Potency, µM (highest dose often 106 µM), for inactives: at the highest dose activity change, negative = inhibition, actives largely listed as inhibitors; 0.065% of 280,000 active; AID 1469;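 note: plate controls were bound peptide for no effect and peptide without receptor for full effect; nearly all actives have a fitted effect of over 50% in size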
# Target sequence (P10828 whole entry, looked up): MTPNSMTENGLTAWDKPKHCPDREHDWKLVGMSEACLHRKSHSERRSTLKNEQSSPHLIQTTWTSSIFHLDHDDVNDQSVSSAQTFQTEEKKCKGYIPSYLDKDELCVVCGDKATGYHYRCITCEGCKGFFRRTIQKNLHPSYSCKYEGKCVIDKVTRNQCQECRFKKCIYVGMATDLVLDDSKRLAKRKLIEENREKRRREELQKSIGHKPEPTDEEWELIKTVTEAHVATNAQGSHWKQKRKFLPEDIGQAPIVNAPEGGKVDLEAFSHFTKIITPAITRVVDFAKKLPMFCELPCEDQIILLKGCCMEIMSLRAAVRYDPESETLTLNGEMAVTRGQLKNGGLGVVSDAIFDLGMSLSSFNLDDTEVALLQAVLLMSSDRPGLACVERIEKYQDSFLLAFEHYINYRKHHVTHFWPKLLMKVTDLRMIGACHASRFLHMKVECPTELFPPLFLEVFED
#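 A fluorescence polarization screen tested compounds at multiple concentrations against complex formation between 0.6 uM TRb ligand-binding domain and 20 nM Texas Red SRC2 peptide, with 1 uM T3 present; readout after 5 hr.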
# Tau fluor cs: counter-screen for tau fibril formation inhibitors. Potency, µM (doses to about 57.7 µM), for the others: at the highest dose activity change, negative = decrease. AID 1463. 0.93% of 280,000 active. tau K18 P301L Alexa594 fluorescence, heparin fibrillization; note: nearly all actives have a fitted effect of over 55% in size
#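 Human tau K18 P301L (15 uM unlabeled, 0.24 uM Alexa 594-labeled) in 100 mM sodium acetate pH 7 with 20 uM heparin, 6 hr at 37 C. ThT 30 uM added, 1 hr ambient; Alexa 594 FP and total fluorescence read at 555/632 nm.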
# Active calls of the source: *; ? = inconclusive; / = not tested or not shown; ! = not confirmed by another sample; [ ] = dose if it differs, or a comment. Unless noted, calls come from the whole dose curve; as a rule, active = well fitted curve in the direction sought with a large enough effect; inconclusive = small, poorly fitted or top-dose-only effect, or another doubt; inactive = no such curve, though single readings can be large; an effect the other way counts as inactive or inconclusive. Unless noted, % is set by controls: 0 for no effect and ±100 for the full control effect; potency is the fitted concentration of half-maximal effect.
SMILES,Tau fibril FP,TR SRC2 fluor cs,Tau ThT inhib,TRb-SRC2 inh,Tau fluor cs
CN(CCO)c1cc(Sc2nc3ccccc3s2)c2nonc2c1[N+](=O)[O-],-14%,-1%,28µM*,1%,?
Cc1ccc(O)c(N=Cc2cccs2)c1,?,-7%,25µM*,3%,?
O=C(OCC(=O)c1ccc(Cl)s1)c1ccccn1,0%,?,-5%,-13%,-10%
COC(=O)c1[nH]c2ccc(Cl)cc2c1NC(=O)CN1CCc2cc(OC)c(OC)cc2C1,3%,2%,?,-4%,18µM*[quencher]
Cc1cccc(OCC(=O)N(Cc2ccc(N(C)C)cc2)Cc2ccco2)c1C,10%,0.45µM*[quencher],?,-26%[53 µM],?
CC(Sc1cccc[n+]1[O-])C(=O)Nc1cccc([N+](=O)[O-])c1 (stereo unspecified),-7%,-1%,-2%,-4%,-7%
CC(=O)c1sc2c(c1C)c(=O)n(-c1ccc(Cl)cc1)c(=O)n2Cc1ccc(Cl)cc1,-17%,-1%,-7%,5%,-17%
CCn1c(C)nc2cc(C(=O)N/N=C/c3cccc(OC)c3O)ccc21,4%,1%,?,2%,-25%
COc1ccc(CNC(=O)CN2C(=O)c3cccnc3Oc3ccc(C)cc32)cc1,-7%,20µM*[quencher],2%,-22%,1%
CC(=O)Nc1ccc(N=Nc2cc(C)ccc2O)cc1,/,?,/,28%[201 µM],/
COc1cc(/C=N/NC(=O)C(Cc2c[nH]c3ccccc23)NC(=O)OCc2ccccc2)cc([N+](=O)[O-])c1O (stereo unspecified),?,0%,13µM*,9%,?
CCOc1ccc2c(c1)c(N=Nc1cccc(C(=O)O)c1)c(O)n2C,5%,-1%,7%,6%,3%
O=c1c(Cl)c(Cl)cnn1Cc1nnc(-c2ccc(Cl)cc2)o1,?,-1%,28µM*,-19%,-16%
CCCCCCCC#Cc1ccccc1/C=N/S(=O)C(C)(C)C (stereo unspecified),4%[11.6 µM],3%[11.2 µM],-2%[11.5 µM],7%[11.2 µM],-9%[11.6 µM]
CC(=O)Nc1ccc(N=Cc2ccc[nH]2)cc1,4%,3%,-8%,-6%,2%
CCOC(=O)C1=C(C)NC2=C(C(=O)c3ccccc32)C1c1ccc([N+](=O)[O-])o1 (stereo unspecified),6%,-3%,?,0%,?
COc1ccc(NC(=O)C(=O)NCC(c2cccnc2)N2CCc3ccccc3C2)cc1 (stereo unspecified),?,-39%,14µM*,-7%,?
CS(=O)(=O)N1CCc2cc(C(=O)Nc3ccc(Cl)c(C(F)(F)F)c3)ccc21,20µM*,1%,17%,3%,?
COc1ccc(-c2[nH]c(-c3cccc(OC)c3)nc2SCC(=O)NC2CCCC2)cc1,?,-5%,?,0%,13µM*![quencher]
CCN(C(=O)Cn1nc(Cc2ccncc2)c2ccccc2c1=O)c1cccc(C(F)(F)F)c1,-1%,0%,3%,-3%,1%
CCc1ccc(NC(=O)Cn2c(=O)n(-c3ccc(OC)cc3)c(=O)c3ccc(C(=O)NCc4ccc(C)cc4)cc32)cc1,?,-12%,6%,6%,7%
CC(C(=O)Nc1cccc([N+](=O)[O-])c1)[n+]1ccccc1 (stereo unspecified),-55%,-3%,22µM*,-2%,13%[2.34 µM]
O=C(Nc1cccc(F)c1)c1ccc2c(c1)N(Cc1ccccc1)C(=O)c1ccccc1S2(=O)=O,14µM*,-1%,5%,5%,?
Cc1cc2c(NC(=O)Nc3ccc(C(C)(C)C)cc3)cccc2nn1,35µM*,6%,-15%,-22%,16µM*[quencher]
CC(C)(C)OC(=O)[C@H](Cc1ccccc1)NC(=O)c1nc[nH]c1C(=O)NCc1ccccc1,?,-1%,4%,5%,?
SMILES,Tau fibril FP,TR SRC2 fluor cs,Tau ThT inhib,TRb-SRC2 inh,Tau fluor cs
COc1ccc(C(CC(=O)Nc2ccc(Br)cn2)N2Cc3ccccc3C2=O)cc1 (stereo unspecified),0%,-1%,?,2%,-13%
CC(=O)c1ccc(N2CCC(c3cc(-c4ccc(Cl)cc4)n[nH]3)CC2)c([N+](=O)[O-])c1,?,-2%,4.5µM*,7%,?
C/C(=C\C(=O)c1cccnc1)Nc1ccc(O)cc1,-1%,21%,?,14µM*,-17%
CCCCC/C=C\C/C=C\CCCCCCCCCC(=O)NC(C)C(=O)O (stereo unspecified),0%,-2%,-8%,4%,-7%
O=C(COc1ccccc1Cl)NCC1(N2CCOCC2)CCCCC1,9%,?,-1%,-9%,5%
CCOc1ccc(NC(=O)Cc2coc3ccc(C)cc23)cc1,-5%,-3%,?,-1%,-28%
CC1=NN(c2ccc([N+](=O)[O-])cc2)C(=O)/C1=C\N(C)C,1%,-4%,13µM*,4%,-24%
Cn1cc(/C=C2\SC(=O)NC2=S)c2ccccc21,?,12%,2µM*,17%,?
CC(=O)OCC1=C(C(=O)O)N2C(=O)[C@@H](NC(=O)Cc3cccs3)[C@H]2SC1,?,0%,?,-5%,-15%
Cc1noc(NS(=O)(=O)c2ccc(N/C=C\C(=O)c3ccc(Br)cc3)cc2)c1C,-2%,-8%,13µM*,3%,-25%
COC(=O)CN1C(=O)[C@@H]2[C@H](C1=O)[C@@H]1CC(C(=O)OC)=C[C@@H](C(=O)OC)C3C1=C(C(=O)[C@@]3(C)NC(=O)c1ccccc1)[C@@H]2C (stereo partly specified),/,-2%,/,1%,/
CCn1c2c(c(=O)n3ncc(C(=O)Nc4cccc(Cl)c4C)c13)CN(Cc1ccc(OC)cc1)CC2,?,-3%,?,6%,-17%
Cc1ccc(NC(=O)Cn2c(O)c(N=NC(=O)c3cc([N+](=O)[O-])ccc3O)c3ccccc32)cc1,7%,-5%,?,5%,-10%
COc1ccc(Br)cc1/C=N/Nc1cccc(C(=O)O)c1,0%,-6%,?,7%,-25%
COc1ccc([N+](=O)[O-])cc1NC(=S)NC(C)=O,1%,-3%,-4%,-4%,4%
COc1cccc(Cn2c(CNC(=O)Cc3cccc(C)c3)nc3cccnc32)c1,9%,-4%,-9%,-5%,-13%
O=C(O)c1cc(O)c2c(c1)C(=O)c1cccc(O)c1C2=O,?,?,18µM*,1%,18µM*![quencher]
CCCCNC(=O)CC1Nc2cc(C)c(C)cc2NC1=O (stereo unspecified),-2%,-4%,?,7%,-3%
CCN=C1S/C(=C\c2ccc(-c3cccc(C(=O)O)c3)o2)C(=O)N1CC,2%,2%,1%,2%,2%
CC1C/C(=C/c2ccco2)C(=O)/C(=C/c2ccco2)C1 (stereo unspecified),?,-1%,25µM*,-3%,-29%
CC(C)(C)c1ccc(O)c(C(C)(C)C)c1,/,-2%[201 µM],/,-1%[201 µM],/
COc1ccc(O)c(/C=N/NC(=S)Nc2cccc(S(=O)(=O)N(C)C)c2)c1,?,-3%[53 µM],?,1%[53 µM],?
COC(=O)COc1ccc(C2C(C(=O)OC)=C(C)NC3=C2C(=O)c2ccccc23)cc1OC (stereo unspecified),6%,-2%,14µM*,-6%,14µM*[quencher]
N[C@@H](CSS(=O)(=O)O)C(=O)O,18µM*,-1%,13µM*,-14%,-12%

# High-throughput results: PubChem, National Center for Advancing Translational Sciences (NCATS)
